In all, about 410,000 compounds went through this assay and about 7,200 (1.8%) were called active. Entries that show only a call come without a potency. Not shown: some 7% with an inconclusive outcome. Calls follow the shape of the dose curve; as a rule, active = well fitted activation curve with a large enough effect; inconclusive = small, poorly fitted or top-dose-only effect, or another doubt; inactive = no such curve, though single readings can be large or run the other way. The sample as a whole holds a higher share of actives than the screen did.
Potency is read from the fitted curve at half-maximal effect.

The test is described as follows: qHTS of TDP-43 Inhibitors. Also: nearly all actives have a fitted effect of over 50% in size. The note with it: TDP-43 expressing yeast growth rescue, BacTiter-Glo, 24 h; series mostly up to 46.1 µM. From the text: The goal of this project is to identify new chemical probes capable of reversing the toxicity associated with TDP-43 which is associated with frontotemporal lobar degeneration and amyotrophic lateral sclerosis. These compounds will provide a complementary approach to deciphering the tangled mechanisms of toxicity and protection that we have uncovered through genome-wide genetic screens and are beginning to uncover in a large-scale proteomics analysis with mass spectroscopy.
To this end, a miniaturized assay was developed to be screened against the Molecular Libraries Small Molecule Repository (MLSMR) to discover TDP-43 inhibitors. Please note that in the set-up this yeast-based assay compounds that inhibit as TDP-43, have a read-out as activators.
NIH Chemical Genomics Center [NCGC]
NIH Molecular Libraries Probe Centers Network [MLPCN]
Assay Submitter (PI): Susan Lindquist, Whitehead Institute/MIT
Dispense 2.5 microL yeast galactose medium per 1536-well plate, pin compound, dispense 2.5 microL TDP-43 expressing yeast in galactose medium at OD600=0.02 (pregrown in raffinose medium to mid-log phase) per well, incubate for 24 hr at 30 deg C, and cell growth will be measured using 5 microL of Bactiter/Glo reagent to entire plate and read using Luminescence Protocol in ViewLux.
In general terms: Quantitative high-throughput screening tests each substance at several concentrations.
Consider `COc1ccc(-c2csc(Nc3ccccn3)n2)cc1`, for which the Potency is 3.55 µM (active).

As to `Cc1ccc(C(=O)Nc2nnc(C3=COCCO3)o2)cc1C`, the Potency result is “inactive”.

Turning to `COc1cccc(C2=CC(=O)C[C@H](c3ccc(OC)c(OC)c3)C2)c1`, the Potency was 15.8 µM (active).

Turning to `Nc1ccccc1Sc1cc(Cl)nnc1Cl`, the Potency was 12.6 µM (active).

For `Cc1ccc(-c2ccc(CCC(=O)O)n2-c2ccc(C(N)=O)cc2)cc1`, the Potency result was “inactive”.

Take `CCn1cc(C(=O)NCc2ccc(C)cc2)c(=O)c2cc(S(=O)(=O)N3CCc4ccccc4C3)ccc21`: the Potency result was “inactive”.

For the compound `CCOC(=O)c1scc(-c2ccc(C)cc2)c1S(=O)(=O)Nc1cc(C)ccc1C`, the Potency result was “inactive”.

Turning to `O=C(CSc1nc2ccccc2o1)N1CCN(c2ccc(Cl)cc2)CC1`, the Potency entry is “inactive”.

As for `Cc1ccccc1CNC(=O)CCCn1nc(C)c2sc3ccccc3c2c1=O`, the Potency result is “inactive”.

On to `COC[C@@H]1NS(=O)(=O)c2ccc(Br)cc2O[C@H]1c1ccccc1`, for which the Potency entry was “inactive”.

For the compound `CC(=O)N(c1ccc2oc(=O)sc2c1)S(=O)(=O)c1ccc(C)cc1`, the Potency entry is “inactive”.

For `Cc1ccc(CCNC(=O)c2ccc(CS(=O)(=O)Cc3cccc(C)c3)o2)cc1`, the Potency result is “inactive”.

With `CCc1nc(Nc2ccc3nccnc3c2)c2oc3ccccc3c2n1`, the Potency entry is “inactive”.

Regarding `CCc1cnc2c(c1SCC(=O)N1CCC(C)CC1)c(=O)n(C)c(=O)n2C`, the Potency entry was “inactive”.

Turning to `O=C(c1cnn(-c2ccc(F)cc2)c1-n1cccc1)N1CCN(c2ccc(F)cc2)CC1`, the Potency was 25.1 µM (active).

Consider `COc1ccc(CNc2nc(-c3ccccc3)nn2C(=O)c2ccccc2OC)cc1`, for which the Potency entry was “inactive”.

For `Cc1cccc(CSc2nc3ccncc3n2Cc2ccc(C(=O)O)cc2)c1`, the Potency result is “inactive”.

As for `CCOc1ccc(OCC)c(Nc2nc3ccccc3n3nnnc23)c1`, the Potency entry was “inactive”.

For the compound `COc1cccc(Cn2c(CNS(=O)(=O)c3ccc(Cl)s3)nc3cccnc32)c1`, the Potency result was “inactive”.

Regarding `CCCCC/C=C/C1=CC(=O)C[C@H](c2ccc(Cl)cc2)C1`, the Potency result was “inactive”.

`O=C(NCC1CCCO1)c1cc2c([nH]c3ccccc32)c(-c2ccc(F)cc2)n1` (stereo not given): the Potency entry was “inactive”.

Take `Cc1cccc(NC(=O)CSc2nnc(CNC(=O)c3cccc(C)c3)n2-c2ccccc2)c1`: the Potency entry was “inactive”.

Turning to `Cc1ccccc1OCc1ccc(-c2nc(C#N)c(N3CCCCC3)o2)o1`, the Potency entry was “inactive”.

As for `O=C(CCCn1c(=O)c2cccn2c2cccnc21)NCc1ccc(F)cc1`, the Potency result is “inactive”.

Consider `O=C(CSc1nn(-c2ccc(F)cc2)c(=S)s1)NC1CCS(=O)(=O)C1` (stereo not given), for which the Potency result is “inactive”.

Turning to `CCC(=O)Nc1cccc(-c2nc3cc(C)ccc3o2)c1`, the Potency is 14.1 µM (active).

For `COc1ccccc1N1CCN(c2ccc(=O)n(CC(=O)NCc3ccc(OC(C)C)cc3)n2)CC1`, the Potency result was “inactive”.

Consider `COc1cc([N+](=O)[O-])ccc1NC(=S)N1CCN(c2ccccn2)CC1`, for which the Potency entry was “inactive”.

Take `COc1ccc(-c2onc(C)c2C)cc1S(=O)(=O)NCC1CCN(Cc2cccc(F)c2)CC1`: the Potency result is “inactive”.

For `COc1ccc(C)cc1S(=O)(=O)Nc1cccc(Cl)c1Cl`, the Potency entry was “inactive”.

For `CCn1c2ccccc2c2cc(CC(N)=O)ccc21`, the Potency entry is “inactive”.

On to `Cc1ccc2c(=O)cc(C(=O)Nc3sc4c(c3C(=O)NCc3cccnc3)CCCC4)oc2c1`, for which the Potency entry was “inactive”.

With `CCOc1ccccc1NC(=O)C1CCCN(S(=O)(=O)c2cn(C)cn2)C1` (stereo not given), the Potency result is “inactive”.

Regarding `COc1ccc(-c2csc(-c3c(N)c(C(=O)c4ccc(OC)c(OC)c4)n4ccccc34)n2)cc1`, the Potency result is “inactive”.

Regarding `COc1cc(Br)c(-c2sc(Nc3ccccc3)n[n+]2-c2ccccc2)cc1OC`, the Potency result is “inactive”.

For `CCSc1ncc(Cl)c(C(=O)Nc2c(C(=O)c3ccccc3)oc3ccccc23)n1`, the Potency entry was “inactive”.

`CCNC(=O)c1cc2n(n1)CCCN(Cc1ccc(C)cc1)C2=O`: the Potency entry was “inactive”.

With `CC1CN(C(=O)c2cc(COc3c(F)cccc3F)on2)CCN1C` (stereo not given), the Potency result was “inactive”.

For `CC1=Nc2cc(C(=O)NCc3ccc(C)cc3)ccc2Sc2ccc(Cl)cc21`, the Potency entry is “inactive”.

For the compound `Cc1ccc(NC(=O)c2sc3nc(N)c(C#N)cc3c2N)cc1`, the Potency result is “inactive”.

For the compound `COc1ccc(CN2CC(C(=O)NC3CCCCC3)CC2=O)cc1` (stereo not given), the Potency entry is “inactive”.

Regarding `CCOc1ccc(Nc2nc3c(S(=O)(=O)c4cccc(Cl)c4)nnn3c3ccsc23)cc1`, the Potency result was “inactive”.

In the case of `O=C(Nc1ccccc1N1CCCC1)c1ccc(F)c(S(=O)(=O)N2CCOCC2)c1`, the Potency entry was “inactive”.

On to `CCCCN(C)c1nnc(NC(=O)Nc2ccc(Br)c(C)c2)s1`, for which the growth rescue (activation) is 22.1% [at 9.22 µM] (inactive).

For the compound `Cc1cccc(CNC(=O)c2sc(=O)n(Cc3ccccc3C)c2C)c1`, the Potency result is “inactive”.

As to `CC(C)(C)Cc1c(C2CCCCC2)nc2ccc(Br)cn12`, the Potency is 28.2 µM (active).

Consider `CCCOc1ccc(C(=O)Nc2ccc3oc(-c4cccc(Cl)c4Cl)nc3c2)cc1`, for which the Potency entry is “inactive”.

For the compound `CCOc1ccccc1NC(=O)Cn1c2ncccc2c(=O)n1-c1ccc(C)c(C)c1`, the Potency result is “inactive”.

In the case of `Cc1ccc(Cn2c(=O)n(CCCC(=O)NCc3ccccc3Cl)c(=O)c3ccccc32)cc1`, the Potency entry was “inactive”.

Consider `CC(=O)Nc1cnc(-c2ccc(O)cc2C)cn1`, for which the Potency entry is “inactive”.

For `O=C(O)C1CCN(c2ccc([N+](=O)[O-])cc2[N+](=O)[O-])CC1`, the Potency result is “inactive”.

Take `O=C(Oc1ccccc1)Oc1ccc2c(c1)oc(=O)c1ccccc12`: the Potency entry is “inactive”.

For the compound `Cc1ccc(-c2nn(CCC(=O)Nc3ccc(Cl)c(Cl)c3)c(=O)c3ccccc23)cc1`, the Potency result was “inactive”.

Take `CCC(C)c1ccc2oc(-c3ccc(NC(=O)c4cc5ccccc5o4)cc3)nc2c1` (stereo not given): the Potency entry was “inactive”.

`Cc1ccc(-n2c(=O)c3cccnc3n2CC(=O)Nc2ccccc2C(F)(F)F)cc1C`: the Potency result is “inactive”.

For the compound `CCCCn1c(CNC(=O)C23CC4CC(CC(C4)C2)C3)nnc1SCC(=O)Nc1ccc(C)cc1`, the Potency result was “inactive”.

As for `Cc1ccc2c(N)c(C(=O)c3ccccc3)sc2n1`, the Potency is 14.1 µM (active).

In the case of `C=Cc1ccc(Cn2c(C(=O)O)c(CNC3CCCC3)c3ccc(C)cc32)cc1`, the Potency result is “inactive”.

As for `Cc1cccc(C(=O)Nc2ccc(-c3nc4ncccc4o3)cc2C)c1`, the Potency entry is “inactive”.

With `Cc1cccc(Nc2nc(-c3ccccc3)cs2)n1`, the Potency was 14.1 µM (active).

Consider `Cc1cccc(NC(=O)c2ccc(F)c(S(=O)(=O)N(C)C3CCCCC3)c2)c1`, for which the Potency result is “inactive”.

As to `Brc1ccc(C2=CC(c3ccco3)n3ncnc3N2)cc1` (stereo not given), the Potency is 12.6 µM (active).

Regarding `CCCCCn1c(=O)[nH]c2cc(C(=O)NCCN(C)CCCC)ccc2c1=O`, the Potency result is “inactive”.

As to `CSc1nc(=O)c2c(n1C)NC(=O)CC2c1ccccc1OC(C)C` (stereo not given), the growth rescue (activation) was 5.81% [at 9.22 µM] (inactive).

For `CCn1nnc2cc(C(=O)Nc3ccc(C(=O)OC(C)C)cc3)ccc21`, the Potency was 11.2 µM (active).

In the case of `Cc1cccc(C(=O)N2CCc3cc(CNC(=O)Cc4ccc(F)cc4)ccc32)c1`, the Potency entry was “inactive”.

Consider `CC1CCC2(CC1)N=C(c1ccccc1)C(=O)N2CC(=O)Nc1ccc(F)c(Cl)c1` (stereo not given), for which the Potency result is “inactive”.

For `COc1cccc(CNC(=O)Cn2ncn3c(cc4ccccc43)c2=O)c1`, the Potency result is “inactive”.

`COc1cc(C(=O)Nc2ccc(-n3c(C)nc4ccccc4c3=O)cc2)cc(OC)c1OC`: the Potency entry is “inactive”.

Regarding `Cc1cccc(NC(=O)CN(c2ccc(C(C)C)cc2)S(=O)(=O)c2c(C)nn(C)c2C)c1C`, the Potency entry was “inactive”.

For the compound `CCOC(=O)c1cnc2c(C)cc(Cl)cc2c1NCCc1ccc(OC)c(OC)c1`, the Potency result is “inactive”.

For the compound `Cc1cccc(OCCSc2nc3ccccc3n2CC(=O)N2CCCCC2)c1C`, the Potency is 35.5 µM (active).

For the compound `CCOC(=O)N1CCC(NC(=O)c2cnn(-c3cccc(C)c3)c2C2CCN(C(=O)OC(C)(C)C)CC2)CC1`, the Potency result was “inactive”.

Regarding `COCc1nc2ccccc2n1Cc1ccccc1Br`, the Potency was 20 µM (active).

`O=[N+]([O-])c1ccc(CN2CC(N3CCC(c4ccccc4)CC3)CS2(=O)=O)cc1` (stereo not given): the Potency was 25.1 µM (active).

With `CCN(C(=O)CSc1ncnc2c1cnn2-c1ccccc1)C1CCS(=O)(=O)C1` (stereo not given), the Potency entry was “inactive”.

As for `COc1ccc(C(=O)NC(=S)NNC(=O)CCc2ccccc2)cc1`, the Potency is 17.8 µM (active).

`CCCC[C@H]1COCCS(=O)(=O)N1Cc1cccc(Cl)c1`: the Potency is 12.6 µM (active).

On to `CCCc1cc(-c2n[nH]c(=S)n2CC)c2ccccc2n1`, for which the Potency entry is “inactive”.

Regarding `O=C(Nc1ccc2nc(SCC(=O)N3CCCc4ccccc43)sc2c1)c1ccc(Cl)cc1`, the Potency entry is “inactive”.

In the case of `COc1ccc(/C=C/c2nc(C#N)c(NCc3ccc(F)cc3)o2)cc1OC`, the Potency entry is “inactive”.

For the compound `CCOc1ccccc1NC(=O)Cn1c(=O)n(Cc2ccccc2)c(=O)c2c(C)c(C(=O)N(C)C)sc21`, the Potency result is “inactive”.

Take `CCc1ccc(S(=O)(=O)n2ccnc2)cc1`: the Potency entry is “inactive”.

For the compound `COc1ccc(-c2ccc(C(=O)NCCN3CCOCC3)c3occc23)c(C)c1`, the Potency entry was “inactive”.

In the case of `CCc1ccccc1NC(=O)c1cnn(-c2ccc(F)cc2)c1C1CCNCC1`, the Potency entry was “inactive”.

For the compound `CSc1cccc(NC(=O)CSc2ccccc2)c1`, the Potency was 14.1 µM (active).

Take `Cc1ccc(C(=O)Nc2cc3c(cc2N2CCCC2)n(C)c(=O)c(=O)n3C)cc1`: the Potency entry was “inactive”.

On to `O=C(CSc1nccn1Cc1ccc(Cl)cc1)NCc1ccccc1`, for which the growth rescue (activation) is 9.99% [at 9.22 µM] (inactive).

On to `Cc1cc2c(cc3c(SCc4cccc(Cl)c4)nnc(C)n32)o1`, for which the Potency was 20 µM (active).

`O=C(O)/C=C/c1ccc2c(c1)OCCO2`: the Potency is 15.8 µM (active).

For the compound `COc1cccc(N2CCN(C(=O)CCCCCn3c(=O)[nH]c4ccccc4c3=O)CC2)c1`, the Potency result is “inactive”.

For `COc1ccccc1NC(=O)C1=C(C)Nc2nc(SCC(=O)c3ccc(C)cc3)nn2C1c1ccccc1C` (stereo not given), the Potency entry was “inactive”.

On to `CCOc1ccc(CCNC(=O)Cn2nc(CC)n3c(cc4sc(CC)cc43)c2=O)cc1OCC`, for which the Potency entry is “inactive”.

For `O=C(Cc1ccc(Cl)cc1)NCC(c1cccs1)S(=O)(=O)c1ccc(Cl)cc1` (stereo not given), the growth rescue (activation) is 0.548% [at 9.22 µM] (inactive).

Take `Cc1ccc(OCC(=O)Nc2ccc(Cl)c(-c3nc4ccccc4[nH]3)c2)cc1C`: the Potency was 22.4 µM (active).

In the case of `CC(=O)c1ccc(OC(=O)N2CCOCC2)cc1`, the Potency entry is “inactive”.

In the case of `COc1ccccc1-c1cc2nc(C)c(CCC(=O)O)c(C)n2n1`, the Potency result is “inactive”.

For `Cc1nc2nc(SCC(=O)N(Cc3ccccc3)C(C)C)nn2c(C)c1Cc1ccccc1Cl`, the Potency result is “inactive”.

Regarding `Nc1c(C(=O)c2cccs2)sc2nsc(SCCN3CCCCC3)c12`, the Potency result was “inactive”.

On to `Cc1ccccc1OCc1nc2c3cnn(-c4ccccc4F)c3ncn2n1`, for which the Potency entry was “inactive”.

Source of the values: PubChem BioAssay AID652104 (National Center for Advancing Translational Sciences (NCATS), 2013).
